From PubChem BioAssay (NCATS)
Where “and” joins values, the source holds several entries; their conditions need not be identical. Identical values can stand only once. Records with an inconclusive call do not appear. Unmarked numbers belong to inactive results. Calls of active or inactive are those of the source. Calls come from the whole dose curve; as a rule, active = well fitted inhibition curve with a large enough effect; inconclusive = small, poorly fitted or top-dose-only effect; inactive = flat fitted curve, though single readings scatter.

System: HaCat
Assay: Cytotoxic Profiling of Annotated Libraries Using Quantitative High-Throughput Screening (AID 1296008); note: nearly all actives have a fitted effect of over 60% in size
Details: Five cell lines viability, CellTiter-Glo ATP luminescence, 48-72 h; max response: stronger effect = lower value
In short: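 Cytotoxicity was measured as CellTiter-Glo ATP luminescence, read after 10 min at room temperature. Compound treatment of the cells lasted 48 or 72 hr at 37 degrees Celsius in a qHTS format.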
% is set by controls: 0 for no effect and ±100 for the full control effect; potency is the fitted concentration of half-maximal effect.

Question: Which outcome does the source give for `O=C(O)c1ccc(O)c2ncc(N3CCOCC3)cc12` here?
Answer: inactive

Question: For `CC[C@H](C)n1cc(C)c2c(C(=O)NCc3c(C)cc(C)[nH]c3=O)cc(-c3ccc(N4CCNCC4)nc3)cc21`, which outcome is on record?
Answer: inactive

Question: How did the outcome turn out when `N=C1SC(=Cc2ccc(-c3ccc4c(c3)C(=O)NC4=O)o2)C(=O)N1c1ccc(Br)cc1` was run?
Answer: inactive

Question: Which outcome does the source give for `O=C(C=Cc1ccc(O)cc1)c1ccc(O)cc1O` here?
Answer: inactive

Question: How did the max response turn out when `Cc1[nH]c(C=C2C(=O)Nc3ccc(S(=O)(=O)N(C)c4cccc(Cl)c4)cc32)c(C)c1C(=O)N1CCN(C)CC1` was run?
Answer: -0.347%

Question: How did the outcome turn out when `O=C(Nc1ccc(OC(F)(F)F)cc1)c1sccc1NCc1ccnc2ccccc12` was run?
Answer: inactive

Question: `CN(C)CCCNC(=O)c1ccc(-c2cc(O)c3ncccc3c2)cc1` was tested. Which max response did it give?
Answer: -4.67%

Question: With `CCCCc1ccc(NS(=O)(=O)c2ccc(C)c(C(=O)N3CCN(c4cccc(C)c4C)CC3)c2)cc1` as the compound, how does the max response read?
Answer: -17%

Question: How did the max response turn out when `COc1c(C)c2c(c(O)c1CC=C(C)CCC(=O)O)C(=O)OC2` was run?
Answer: -8.02%

Question: With `C[C@@H](O[C@H]1OCCN(Cc2n[nH]c(=O)[nH]2)[C@@H]1c1ccc(F)cc1)c1cc(C(F)(F)F)cc(C(F)(F)F)c1` as the compound, how does the max response read?
Answer: -38.5%

Question: With `Nc1ccn([C@@H]2O[C@H](CO)[C@@H](O)[C@H]2O)c(=O)n1` as the compound, how does the Potency read?
Answer: 29.6 µM (active)

Question: Which max response does the source give for `CN1C(=O)C[C@H](C(=O)N[C@@H](Cc2cnc[nH]2)C(=O)N2CCC[C@@H]2C(N)=O)NC1=O` here?
Answer: -3.47%

Question: With `CC(C)c1c(C(=O)Nc2ccccc2)c(-c2ccccc2)c(-c2ccc(F)cc2)n1CC[C@H](O)C[C@@H](O)CC(=O)O` as the compound, how does the Potency read?
Answer: 20.9 µM (active)

Question: For `CCc1cc(-c2n[nH]c(C)c2-c2ccc3c(c2)OCCO3)c(O)cc1O`, which Potency is on record?
Answer: 7.43 µM (active)

Question: How did the Potency turn out when `CN(C)CC[C@H](CSc1ccccc1)Nc1ccc(S(=O)(=O)NC(=O)c2ccc(N3CCN(Cc4ccccc4-c4ccc(Cl)cc4)CC3)cc2)cc1[N+](=O)[O-]` was run?
Answer: 18.7 µM (active)

Question: How did the max response turn out when `COc1cc2c(cc1Cc1cccc(Cl)c1F)c(=O)c(C(=O)O)cn2[C@H](CO)C(C)C` was run?
Answer: -24.6%

Question: With `COc1cc2nc(-c3cc(F)ccc3O)nc(N[C@@H]3CNC[C@@H]3C(C)(C)O)c2cc1OC` as the compound, how does the Potency read?
Answer: 26.4 µM (active)

Question: How did the max response turn out when `NC1(C(=O)N[C@@H](CCO)c2ccc(Cl)cc2)CCN(c2ncnc3[nH]ccc23)CC1` was run?
Answer: -16.7%

Question: With `CO[C@H]1O[C@@H]2O[C@@]3(C)CC[C@@H]4[C@@H](C)CC[C@@H]([C@H]1C)[C@@]24OO3` as the compound, how does the max response read?
Answer: -9.33%

Question: For `COc1ccc(-c2oc3c(CC=C(C)C)c(O)cc(O)c3c(=O)c2O)cc1`, which outcome is on record?
Answer: inactive

Question: For `CC(C)(O)CC(=O)NCCn1ccc2ncnc(Nc3ccc(Oc4cccc(C(F)(F)F)c4)c(Cl)c3)c21`, which Potency is on record?
Answer: 372 nM (active) and 3.66 µM (active)

Question: For `CC(C)N(CCCNC(=O)Nc1ccc(C(C)(C)C)cc1)C[C@H]1O[C@@H](n2cc(Br)c3c(N)ncnc32)[C@H](O)[C@H]1O`, which max response is on record?
Answer: -6.68%

Question: Which Potency does the source give for `CNC(=O)[C@H](Cc1ccccc1)NC(=O)[C@H](CC(C)C)[C@H](CSc1cccs1)C(=O)NO` here?
Answer: 13.2 µM (active)

Question: Which max response does the source give for `NC(=O)c1nnn(Cc2cc(Cl)c(C(=O)c3ccc(Cl)cc3)c(Cl)c2)c1N` here?
Answer: -5.54%

Question: With `O=C(Nc1cccc2c(=O)cc(-c3nn[nH]n3)oc12)c1ccc(OCCCCc2ccccc2)cc1` as the compound, how does the outcome read?
Answer: inactive

Question: `CON(C)C(=O)N1N=C(c2cc(F)ccc2F)S[C@]1(CCCN)c1ccccc1` was tested. Which max response did it give?
Answer: -26.8%

Question: How did the outcome turn out when `Cc1ccc(NC(=O)c2cccc(N(C)C)c2)cc1NC(=O)c1ccc(O)cc1` was run?
Answer: inactive

Question: `OCCn1cc(-c2ccc3c(c2)CCC3=NO)c(-c2ccncc2)n1` was tested. Which max response did it give?
Answer: 1.64%

Question: Which outcome does the source give for `OC(c1cc(C(F)(F)F)nc2c(C(F)(F)F)cccc12)C1CCCCN1` (stereo unspecified) here?
Answer: inactive

Question: Which max response does the source give for `O=C1CN2Cc3c(ccc(Cl)c3Cl)N=C2N1` here?
Answer: -28.5%

Question: With `CC(C)(F)C[C@H](N[C@@H](c1ccc(-c2ccc(S(C)(=O)=O)cc2)cc1)C(F)(F)F)C(=O)NC1(C#N)CC1` as the compound, how does the outcome read?
Answer: inactive

Question: How did the max response turn out when `Cc1ccccc1C(=O)c1ccc(Nc2ccc(Br)cc2N)cc1Cl` was run?
Answer: -2.01%

Question: `CNC(=O)c1cc(Oc2ccc(NC(=O)Nc3ccc(Cl)c(C(F)(F)F)c3)c(F)c2)ccn1` was tested. Which outcome did it give?
Answer: inactive

Question: With `O=S(=O)(NCCNCC=Cc1ccc(Br)cc1)c1cccc2cnccc12` as the compound, how does the max response read?
Answer: -0.249%

Question: `COc1ccc2nc3cc(Cl)ccc3c(Nc3cc(CN4CCCC4)c(O)c(CN4CCCC4)c3)c2n1` was tested. Which outcome did it give?
Answer: inactive

Question: With `CN1CCC[C@H]1CCO[C@](C)(c1ccccc1)c1ccc(Cl)cc1` as the compound, how does the outcome read?
Answer: inactive
